In PubChem BioAssay (NCATS):
Values joined by “and” are separate entries in the source; they are usually repeats but may differ in a detail not shown here. Identical values can stand only once. Records with an inconclusive call do not appear. Unmarked numbers belong to inactive results. Active and inactive are the calls of the source. The call rests on the fitted dose curve; in most records, active means well fitted inhibition curve with a large enough effect; inconclusive means small, poorly fitted or top-dose-only effect; inactive means flat fitted curve, though single readings scatter. Where a SMILES comes first, the peptide text is derived from it. [ ]: non-standard residue; d: D form. pGlu = O=C1CC[C@@H](C(=O)O)N1

system: KB-3-1; experiment: Cytotoxic Profiling of Annotated Libraries Using Quantitative High-Throughput Screening (AID 1296008); conditions: Five cell lines viability, CellTiter-Glo ATP luminescence, 48-72 h; max response: hits give low values; further: nearly all actives have a fitted effect of over 60% in size
Method in brief: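 Cells exposed to compounds for 48 or 72 hr at 37 degrees Celsius. Viability read as ATP-coupled luminescence with CellTiter-Glo after 10 min at room temperature.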
On the % scale 0 is the no-effect control and ±100 the full control effect; potency means the concentration at half of the fitted maximal effect.

Structure (SMILES)	max response	Potency
CO/N=C(/C(=O)N[C@@H]1C(=O)N2C(C(=O)O)=C(COC(N)=O)CS[C@H]12)c1ccco1	-4.54% and -18.4%	–
CO[C@H]1C=CO[C@@]2(C)Oc3c(C)c(O)c4c(O)c(cc(O)c4c3C2=O)NC(=O)/C(C)=C\C=C/[C@H](C)[C@H](O)[C@@H](C)[C@@H](O)[C@@H](C)[C@H](OC(C)=O)[C@@H]1C	-3.21%	–
C[C@H](CCC(=O)O)[C@H]1CC[C@H]2[C@@H]3[C@H](O)C[C@@H]4C[C@H](O)CC[C@]4(C)[C@H]3C[C@H](O)[C@]12C	1.07%	–
COc1ccc(/C=C/C(=O)O)cc1	-11.7%	–
CC(C)=CCC/C(C)=C/CC/C(C)=C/CC/C=C(\C)CC/C=C(\C)CCC=C(C)C	6.34% and -6.32%	–
C[C@H](CCCC(C)(C)O)[C@H]1CC[C@H]2[C@@H]3CC=C4C[C@@H](O)CC[C@]4(C)[C@H]3CC[C@]12C	2.18%	–
COc1cc(NCCCC(C)N)c2ncccc2c1 (stereo not given)	-4.33%	–
Cc1ccccn1	-6.48%	–
NCCO/C=C/[C@H](N)C(=O)O	0.921%	–
Cc1c(O)c(=O)ccn1C	5.64%	–
CC1(O)CCC(C(C)(C)O)CC1 (stereo not given)	-9.81%	–
CC[C@H](C)[C@H](NC(=O)[C@H](Cc1ccccc1)NC(=O)[C@H](C)NC(=O)[C@H](CC(=O)O)NC(=O)[C@H](CCCCN)NC(=O)[C@H](CO)NC(=O)[C@@H]1CCCN1C(=O)[C@@H]1CCC(=O)N1)C(=O)NCC(=O)N[C@@H](CC(C)C)C(=O)N[C@@H](CCSC)C(N)=O ([pGlu]PSKDAFIGLM-NH2)	17.8%	–
CC(C)Cc1ccc([C@@H](C)C(=O)NS(C)(=O)=O)cc1	3.61%	–
Oc1ccc(Cl)c2c1CCC2	-14.4%	–
CCN(CC)CCOc1ccc2nc(N(C)C)sc2c1	-23.9%	–
CN1C(=O)C[C@@H](C(=O)N[C@@H](Cc2cnc[nH]2)C(=O)N2CCC[C@H]2C(N)=O)NC1=O	5.84%	–
CC/C=C\C/C=C\C/C=C\CCCCCCCC(=O)O	-1.86%	–
O=C(O)[C@@H]1C[C@H](CP(=O)(O)O)CCN1	23.4%	–
O=c1[nH]c(=O)n([C@H]2C[C@H](O)[C@@H](CO)O2)cc1/C=C/Br	1.96%	–
O=C(OCc1ccccc1)c1cccnc1	-9.74%	–

Structure (SMILES)	max response	Potency
O=C(O)c1cc(O)c2c(c1)[C@H]([C@H]1c3cc(C(=O)O)cc(O)c3C(=O)c3c(O[C@@H]4O[C@H](CO)[C@@H](O)[C@H](O)[C@H]4O)cccc31)c1cccc(O[C@@H]3O[C@H](CO)[C@@H](O)[C@H](O)[C@H]3O)c1C2=O	-13.8%	–
CCOC(=O)Cc1ccc(-c2ccccc2)cc1	6.55%	–
O=[N+]([O-])O[C@@H]1CO[C@H]2[C@@H]1OC[C@@H]2O	-3.81%	–
CCOc1cc(-c2nccc3cc(OC)c(OC)cc23)cc(OCC)c1OCC	-26.3%	–
NC(=O)c1cc[n+](CC2=C(C(=O)O)N3C(=O)[C@@H](NC(=O)C(c4ccccc4)S(=O)(=O)[O-])[C@H]3SC2)cc1 (stereo not given in full)	1.04%	–
Cc1cc(-c2ccc(N=Nc3ccc4c(S(=O)(=O)O)cc(S(=O)(=O)O)c(N)c4c3O)c(C)c2)ccc1N=Nc1ccc2c(S(=O)(=O)O)cc(S(=O)(=O)O)c(N)c2c1O	–	8.2 µM (active)
COc1ccc(/C=N/NC(=O)c2ccncc2)c(C(=O)O)c1OC	-1.02%	–
CO/N=C(\C(=O)N[C@@H]1C(=O)N2C(C(=O)O)=CCS[C@H]12)c1csc(N)n1	1.16%	–
CC(C)C[C@H](NC(=O)[C@@H](COC(C)(C)C)NC(=O)[C@H](Cc1ccc(O)cc1)NC(=O)[C@H](CO)NC(=O)[C@H](Cc1c[nH]c2ccccc12)NC(=O)[C@H](Cc1cnc[nH]1)NC(=O)[C@@H]1CCC(=O)N1)C(=O)N[C@@H](CCCN=C(N)N)C(=O)N1CCC[C@H]1C(=O)NNC(N)=O	-3.63% and -15.5%	–
Cc1ncc(C[n+]2csc(CCO)c2C)c(N)n1	-14.6%	–
COc1ccc2c(c1)OC(C)(C)C(c1ccccc1)C2c1ccc(OCCN2CCCC2)cc1 (stereo not given)	-26.5%	–
Cc1c(N)nc([C@H](CC(N)=O)NC[C@H](N)C(N)=O)nc1C(=O)N[C@H](C(=O)N[C@H](C)[C@@H](O)[C@H](C)C(=O)N[C@H](C(=O)NCCc1nc(-c2nc(C(=O)NCCCCN=C(N)N)cs2)cs1)[C@@H](C)O)[C@@H](O[C@@H]1O[C@@H](CO)[C@@H](O)[C@H](O)[C@@H]1O[C@H]1O[C@H](CO)[C@@H](O)[C@H](OC(N)=O)[C@@H]1O)c1cnc[nH]1	-6.52% and -5.98%	–
CNCC(=O)N[C@@H](CCCN=C(N)N)C(=O)N[C@H](C(=O)N[C@@H](Cc1ccc(O)cc1)C(=O)N[C@H](C(=O)N[C@@H](Cc1cnc[nH]1)C(=O)N1CCC[C@H]1C(=O)N[C@@H](C)C(=O)O)C(C)C)C(C)C	1.41%	–
C[C@H](NCCc1ccc(O)cc1)[C@H](O)c1ccc(O)cc1	-13.6%	–
N=C(N)n1cccn1	3.42%	–
CC(C)C1=CC2=CC[C@@H]3[C@](C)(CCC[C@@]3(C)C(=O)O)[C@H]2CC1	-11.9%	–
NC(=O)C1c2ccccc2CCc2ccccc21	5.54%	–
O=C(NCCNCC(O)COc1ccc(O)cc1)N1CCOCC1 (stereo not given)	1.66%	–
CC(O)CN(C)C (stereo not given)	-6.37%	–
COC(=O)C(CN)c1c[nH]c2ccc(OC)cc12 (stereo not given)	9.41%	–
